# Source: article PMC12136788
# Whole data set: some 24,000 sequences, median “enrichment r” near 0.99, cut for the highest 2% near 3.7. What follows is part of a selection rich in the highest values, with near analogues and random picks from the rest.
# T1: UNK ZnF1-3 (human, UniProt Q9C0B0 31-174)
# T1 sequence: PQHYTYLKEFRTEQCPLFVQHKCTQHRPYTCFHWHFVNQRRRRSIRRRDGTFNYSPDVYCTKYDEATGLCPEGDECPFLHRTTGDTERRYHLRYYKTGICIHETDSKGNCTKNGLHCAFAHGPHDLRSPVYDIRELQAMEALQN
# B1: chr4:25749455:25749456:-_ENSG00000091490_ENST00000264868|hu_hu|hu_hu_hu_mus_False|48_68 (ssRNA)
# RNA: GGGAGUUCUACAGUCCGACGAUCGCACUAUGACCUCUAGAAAAAUCCACAGGGGGAAAAAAUGUAAACCAAUUUACAAUGUUAUCGCCCUCCCUGCGUGUGGAGUGUUUGUCUCAAGGCUCCUUCUAGCUGCUGGAUUUGGGACAACAGAGGAUUGAGCAUCA
# B2: chr17:25064881:25064882:-_ENSMUSG00000024163_ENSMUST00000117509|mus_mus|FALSE|FALSE (ssRNA)
# RNA: GGGAGUUCUACAGUCCGACGAUCAUAAUGUUCUACCUGGAUCUGGAGUUCUUUCUUCUCUUGUUCCAAGGCAUCUUCAAAUUCGAUGAAUUUCUCCUCGGCCUGUUUGCGCAGCGCCUUCUCGCGCUCGUAUUGCGUGAGCAGCAACAGAGGAUUGAGCAUCA
# B3: chr3:51263940:51263941:+_ENSMUSG00000063273_ENSMUST00000029303|mus_hu|FALSE|FALSE (ssRNA)
# RNA: GGGAGUUCUACAGUCCGACGAUCGUAAAAUGGAUGCUGUCGAAGUACAUCUUCUAGUUUUAAUAAGUCCACAUAUGAUCUAAGGGUAAUCUUCCUCAUACAGUAUGUAUGAAAGUCAAACUGGUCAUCAGUGAUUUCUAUAAACAACAGAGGAUUGAGCAUCA
# B4: 136207635_136207755_6660_3pUTR_ENSMUSG00000028664_ENSMUST00000105845|mouse|control|control (ssRNA)
# RNA: GGGAGUUCUACAGUCCGACGAUCGUAUAAGUGUUCUCUGCUACUCUUGUGUCUGCUCAGAAGCAGUGGGUCUAGCACUAAGGAUGUCACUAUUGACCAUAACUUCUUUCCUAGAGAUAAGGUCUUAUGUGGCCCAGGCUGGCUCAACAGAGGAUUGAGCAUCA
# B5: chr6:114281168:114281169:-_ENSG00000196591_ENST00000368632|hu_hu|hu_hu_hu_mus_True|8_108 (ssRNA)
# RNA: GGGAGUUCUACAGUCCGACGAUCUUCCAUUUUUCUGUAUAAACCAUAAUUUAGCAGCAAGUUAUGAGUCAUCCGGAUUCUAUGAGGCUUCAUGGGAUGACCCUGGCCAUAAUAAUAAUUGCCAAUAUCACAGAUUCAGUAGUACAACAGAGGAUUGAGCAUCA
# B6: chr2:55200753:55200754:-_ENSG00000115310_ENST00000317610|hu_hu|motif|central (ssRNA)
# RNA: GGGAGUUCUACAGUCCGACGAUCUUGGAUUUUAGCCAUAGCAUCUUUAACAUUCUUAUUUGCAAGUCCUAGAUAAUGAUCGGUCUGUGCCUGAUGCCGUUCAUAAAUAACAGGAACACUGAAGAGUGAAAUGAGAGCCAAAAUCAACAGAGGAUUGAGCAUCA
# B7: chr1:53517203:53517204:+_ENSG00000116171_ENST00000408941|hu_mus|FALSE|FALSE (ssRNA)
# RNA: GGGAGUUCUACAGUCCGACGAUCUCAGGAAGAGCUGUUUUAAUUUUCUUUUUAAAUCUUCCAAAAGCAUAUUUUUAUCCCAAACCUAAAUUAUAACAAAUAGCAUUAGAAUUAGAAAAACUUGGAAGAAAGAUAAAUGCAGACCAACAGAGGAUUGAGCAUCA
# B8: chr5:180275300:180275301:-_ENSG00000196670_ENST00000512132|hu_mus|motif|central (ssRNA)
# RNA: GGGAGUUCUACAGUCCGACGAUCAGUUGUGAUCUUCCUACCACAAACCAUUACUGUUAAGUCUAUAAUUCAUGACCCACGGAUAAACUGAUAUUCCCUGAAACCAUCCUCUCCCUGAAUUUGCCUGUUGGAGGCCCUUCUUGGCAACAGAGGAUUGAGCAUCA
# B9: chr15:81824118:81824119:-_ENSMUSG00000022472_ENSMUST00000152227|mus_mus|motif|central (ssRNA)
# RNA: GGGAGUUCUACAGUCCGACGAUCGAAGGGAACCUUAAGGUCCCUCUGGAAUCUGGAGUCUAGAUCAUAGACUUCGGGGCGGUUGCUGCCCAUGAAAUCCUAGCAGCAUAUCAUUAAGAAAACGCCCACUCACACCCCAACCACCAACAGAGGAUUGAGCAUCA
# B10: chr20:33097842:33097843:+_ENSG00000078747_ENST00000374864|hu_hu|motif|central (ssRNA)
# RNA: GGGAGUUCUACAGUCCGACGAUCAAAAAUAUUAAAUAGCCAAGCCCUAUAGAACUAGGGCCAGGGCUACUUCAAAUAUAACGGUUCUGUAUUUUAAAAAUAUAGGGCAGAAAGCCUUUUGGGUGAUAUUUAUAUAUUUUCACACAACAGAGGAUUGAGCAUCA
# B11: 14087313_14087433_2671_3pUTR_ENSG00000147862_ENST00000380959|human|control|control (ssRNA)
# RNA: GGGAGUUCUACAGUCCGACGAUCGGGAAAAUAAAUUCGUUCAAAAUUAUUUUAAAUUCUUUUUAAUCCCCUCAAUUUAGAGUCCAAGGGCUGAAGGACUUAUAAUCAUGAUUCCCCUUUAGAUAUAAAUUUAUAAAUUGCACUCAACAGAGGAUUGAGCAUCA
# B12: chr1:135034296:135034297:+_ENSMUSG00000046062_ENSMUST00000052529|mus_hu|FALSE|FALSE (ssRNA)
# RNA: GGGAGUUCUACAGUCCGACGAUCUAGCCUAACAUAGACAGGCCAAAUCAUUGAAAUAAAAAAAAUAUAGAAAAACAUAAAAGCCCAUUAACUUCUGAAUUUUGGGAAAGAAACAAGAAAGAGCCCAAAGUUUUCAGAUAGGCACAACAGAGGAUUGAGCAUCA
# B13: chr11:60965389:60965390:-_ENSMUSG00000042506_ENSMUST00000041683|mus_hu|FALSE|FALSE (ssRNA)
# RNA: GGGAGUUCUACAGUCCGACGAUCCAGCUCCUCAAAAUGGAAGGGGAAAGGAAGAGUAAACAUCUUGGUAAAUAAAGUCUCCAACCACAGCACAGUCAUUGGAAUUUUUUUCUUCAUUUUUAUUUUCAAACUUACAGUAAACAACAACAGAGGAUUGAGCAUCA
# B14: 61064472_61067304_1030_3pUTR_ENSG00000119541_ENST00000238497|human|control|control (ssRNA)
# RNA: GGGAGUUCUACAGUCCGACGAUCUUCGUUUCUCAAAUCUUCGCCUAAUGGCAGAAUCCAGAACCCAGGGUAUAUUUGUAGCUCCCAGAACCAAAAUUCCAUCAUUGUCUACACCAACCCCUUGCAUUUGCACUAGGAACUCCGCAACAGAGGAUUGAGCAUCA
# B15: chr17:73267850:73267851:+_ENSMUSG00000024063_ENSMUST00000024857|mus_mus|FALSE|FALSE (ssRNA)
# RNA: GGGAGUUCUACAGUCCGACGAUCGAAAUAUACAGACAUGAAGUCCUAGGGGAGGCUGACCCACGCCCUUGUGAUUAAGAAAAACAAAACAAAACAAAACAAACAAACAAACAAAAAAAAACCAGUCACUGAGUCCUGAAUGAGCAACAGAGGAUUGAGCAUCA
# B16: chr10:114190419:114190420:-_ENSG00000023041_ENST00000369405|hu_hu|FALSE|FALSE (ssRNA)
# RNA: GGGAGUUCUACAGUCCGACGAUCGGGCAGGAAUUCAAAGGCAUAUGCAGAAUGGCUUCUCCAUUUCAAAAUGGUAAUAAAAAUAUUUAAAUCAUGGCACUAGGGCACCUUUGAGGAAAAGAACAUCUUAACCAGAGUAGGCUCCAACAGAGGAUUGAGCAUCA
# B17: chr6:38652254:38652255:-_ENSG00000124767_ENST00000373365|hu_hu|hu_hu_hu_mus_False|1_78 (ssRNA)
# RNA: GGGAGUUCUACAGUCCGACGAUCCGAGAACUUCAUAGCAGGGAAGUCAAGCUUCUGGAUUAGCGUCAGUCCAAGAACCCUCGUAUAAAAAUCCAGGGACUUCUUAGGAUCCUUAAUUCUUAGCAUCGUUUGCUGCAAUAGAAACAACAGAGGAUUGAGCAUCA
# Molecular target: T1, UNK ZnF1-3
# Assay: nsRBNS (natural sequence RNA bind-n-seq); RBNS binding buffer (assumed for nsRBNS): 25 mM Tris pH 7.5, 150 mM KCl, 3 mM MgCl2, 0.01% Triton X-100, 500 ug/ml BSA, 20 U/ml SUPERase-In, 4 C; UNK is unkempt and MSI1 is Musashi-1; names of the RNAs are library labels; protein concentration not given here; high values mean tight binding
row,Binder,binding signal [enrichment R]
1,B1,1.03
2,B2,0.355
3,B3,0.873
4,B4,0.733
5,B5,1.03
6,B6,1.53
7,B7,1.47
8,B8,0.806
9,B9,1.07
10,B10,0.982
11,B11,4.87
12,B12,11.8
13,B13,2
14,B14,1.29
15,B15,4.8
16,B16,4.18
17,B17,1.08
